Measured values taken from PubChem BioAssay (Tox21).
Inconclusive results are not listed. Active and inactive are the calls of the source. Unless noted, calls follow the shape of the dose curve; as a rule, active = well fitted curve in the direction sought with a large enough effect in the repeat runs; inconclusive = weak or mixed curves; inactive = no such curve, though single readings can be large; an effect the other way counts as inactive or inconclusive.

Legend:
[1] = qHTS assay to identify small molecule agonists or antagonists of the thyroid stimulating hormone receptor (TSHR) signaling pathway - wild type cell line counter screen (AID 1259384; calls by dose curve)
In short: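 Wild-type HEK293 cells were plated 18 h at 37 C/5% CO2, pin-dosed with compound plus Ro20-1724 medium, held 30 min at room temperature, then given cAMP-d2 and anti-cAMP-cryptate; fluorescence was read after 1 h. Fifteen concentrations, triplicate.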

[2] = biological target: Thyrotropin receptor (Homo sapiens) (UniProt P16473); assay: qHTS assay to identify small molecule antagonists of the thyroid stimulating hormone receptor (TSHR) signaling pathway (AID 1259385; calls by dose curve; also: nearly all actives have a fitted effect of over 20% in size)
Chain of Thyrotropin receptor (Homo sapiens) (P16473 whole entry, looked up): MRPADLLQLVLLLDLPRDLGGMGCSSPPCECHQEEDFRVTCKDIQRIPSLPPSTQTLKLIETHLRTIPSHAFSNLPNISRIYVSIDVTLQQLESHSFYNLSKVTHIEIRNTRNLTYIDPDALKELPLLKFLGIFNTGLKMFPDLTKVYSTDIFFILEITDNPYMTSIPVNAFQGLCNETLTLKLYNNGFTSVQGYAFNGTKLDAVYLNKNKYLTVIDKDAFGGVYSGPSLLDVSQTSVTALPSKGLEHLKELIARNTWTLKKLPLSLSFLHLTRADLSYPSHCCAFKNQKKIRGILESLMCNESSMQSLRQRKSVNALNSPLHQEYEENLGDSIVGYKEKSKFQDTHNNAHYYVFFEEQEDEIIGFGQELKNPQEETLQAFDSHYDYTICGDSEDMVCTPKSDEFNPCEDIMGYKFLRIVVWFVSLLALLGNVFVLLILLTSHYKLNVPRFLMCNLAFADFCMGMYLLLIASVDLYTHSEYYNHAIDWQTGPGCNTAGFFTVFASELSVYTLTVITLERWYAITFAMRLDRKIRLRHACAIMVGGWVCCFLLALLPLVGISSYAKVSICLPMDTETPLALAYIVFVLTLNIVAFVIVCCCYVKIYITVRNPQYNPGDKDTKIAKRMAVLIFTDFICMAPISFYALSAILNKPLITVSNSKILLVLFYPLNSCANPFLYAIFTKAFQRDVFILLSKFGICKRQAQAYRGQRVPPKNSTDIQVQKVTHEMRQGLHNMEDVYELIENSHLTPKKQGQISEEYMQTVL
In short: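 TSHR-HEK293 cells were plated and held 18 h at 37C/5% CO2, then given compound plus Ro20-1724 and stimulated with TSH at 1.5 ng/mL final. After 30 min at room temperature, cAMP was detected with cAMP-d2/anti-cAMP-cryptate (1 h) by fluorescence.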

[3] = qHTS assay to identify small molecule agonists of the estrogen receptor alpha (ER-alpha) signaling pathway in the presence of an antagonist - cell viability counter screen (AID 1259386);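 also: series mostly up to about 92 µM; cells exposed to compounds for 22 h at 37 °C before the viability read; nearly all actives have a fitted effect of over 30% in size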
In short: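 ICI-182,780 at 10.0nM final accompanies the compound titration (15 concentrations, 22hr, 37C) on VM7Luc4E2 cells. The CellTiter-Fluor fluorescence readout runs in the same wells as the luciferase assay.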

[4] = biological target: Progesterone receptor (Homo sapiens) (UniProt P06401); assay: qHTS assay to identify small molecule agonists of the progesterone receptor (PR) signaling pathway (AID 1346784; calls by dose curve; also: nearly all actives have a fitted effect of over 30% in size)
Chain of Progesterone receptor (Homo sapiens) (P06401 whole entry, looked up): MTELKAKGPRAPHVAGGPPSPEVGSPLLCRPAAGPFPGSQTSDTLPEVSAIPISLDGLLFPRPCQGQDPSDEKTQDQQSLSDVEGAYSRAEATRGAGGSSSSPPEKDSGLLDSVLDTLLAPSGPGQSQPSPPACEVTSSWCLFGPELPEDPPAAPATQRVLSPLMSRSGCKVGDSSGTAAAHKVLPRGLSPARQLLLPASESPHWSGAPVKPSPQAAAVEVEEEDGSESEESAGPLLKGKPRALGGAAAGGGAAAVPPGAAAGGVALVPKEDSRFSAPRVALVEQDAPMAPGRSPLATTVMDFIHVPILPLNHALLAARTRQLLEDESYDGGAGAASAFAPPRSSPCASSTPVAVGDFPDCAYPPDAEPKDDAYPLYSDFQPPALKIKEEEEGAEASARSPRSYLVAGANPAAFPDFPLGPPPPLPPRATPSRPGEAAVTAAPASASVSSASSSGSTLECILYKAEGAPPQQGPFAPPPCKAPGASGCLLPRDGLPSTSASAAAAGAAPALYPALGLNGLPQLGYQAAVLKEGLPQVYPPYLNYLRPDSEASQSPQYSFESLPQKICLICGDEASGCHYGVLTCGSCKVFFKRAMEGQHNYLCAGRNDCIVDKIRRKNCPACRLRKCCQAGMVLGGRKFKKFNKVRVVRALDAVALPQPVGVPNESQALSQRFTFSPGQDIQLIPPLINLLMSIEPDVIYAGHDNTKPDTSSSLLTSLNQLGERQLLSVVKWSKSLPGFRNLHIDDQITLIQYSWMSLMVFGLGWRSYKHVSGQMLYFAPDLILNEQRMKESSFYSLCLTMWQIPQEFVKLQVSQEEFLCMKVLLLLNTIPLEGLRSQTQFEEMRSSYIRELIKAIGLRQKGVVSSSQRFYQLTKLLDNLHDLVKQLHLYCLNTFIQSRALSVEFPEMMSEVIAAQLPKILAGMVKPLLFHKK
In short: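 Seed PR-UAS-bla HEK 293T cells (2% charcoal-stripped FBS), incubate 6 hr at 37C; add compounds in DMSO, 16 hr at 37C; add LiveBLAzer B/G substrate, 2 hr RT; read fluorescence intensity.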

[5] = biological target: Progesterone receptor (Homo sapiens) (UniProt P06401); assay: qHTS assay to identify small molecule antagonists of the progesterone receptor (PR) signaling pathway (AID 1346795; active = well fitted inhibition curve with a large enough effect in the signal ratio in the repeat runs, not every such curve was filed as active; the % refers to the signal ratio)
In short: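 Screening used a GripTite HEK293T line with PR-responsive UAS-beta-lactamase. Cells were challenged with compound in the presence of 1 nM R5020 final for 16 hr at 37C; B/G FRET substrate, 2 hr room temperature, fluorescence.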

[6] = qHTS assay to identify small molecule antagonists of the progesterone receptor (PR) signaling pathway - cell viability counter screen (AID 1346798); also: series mostly up to about 92 µM; nearly all actives have a fitted effect of over 50% in size
In short: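 Measures cytotoxicity in parallel with the PR antagonist reporter read: HEK293T PR-UAS-bla cells get compound and R5020 for 16 hr, and remaining viable cells are quantified by CellTiter-Glo luminescence.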

[7] = qHTS assay to identify small molecule agonists of the progesterone receptor (PR) signaling pathway - cell viability counter screen (AID 1346799; calls by dose curve; also: nearly all actives have a fitted effect of over 45% in size)
In short: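 Using the same plates as the PR reporter screen, HEK293T PR-UAS-bla cells received compounds for 16 hr at 37C and were then lysed with CellTiter-Glo; luminescence was read 30 min later at room temperature.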

[8] = qHTS assay to identify small molecule antagonists of the TGF-beta/Smad signaling pathway - cell viability counter screen (AID 1346824); also: nearly all actives have a fitted effect of over 50% in size
In short: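 SBE-bla HEK 293T cells were plated overnight at 37 C, then given compounds in DMSO plus TGF-beta1 (added as 0.25 ng/mL solution) for 5 hr. After the bla read, CellTiter-Glo was added to the same wells and luminescence read after 30 min at room temperature.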

[9] = qHTS assay to identify small molecule agonists of the TGF-beta/Smad signaling pathway - cell viability counter screen (AID 1346829); also: top concentration of the series differs between compounds; nearly all actives have a fitted effect of over 45% in size
In short: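 Tox21 qHTS format: SBE-bla HEK 293T cells treated with DMSO-dissolved compounds for 5 hr; CellTiter-Glo luminescence after 30 min at room temperature.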

[10] = Human pregnane X receptor (PXR) small molecule agonists, qHTS cell viability counter screen (AID 1346977); also: nearly all actives have a fitted effect of over 50% in size
In short: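 After a 5hr pre-incubation, PXR-Luc HepG2 cells received compounds plus positive control in DMSO and were kept 24hr at 37C. Cell viability was quantified by fluorescence from CellTiter-Fluor added for the final hour.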

[11] = Caspase-3/7 induction in HepG2 cells by small molecules, qHTS assay (AID 1346978); also: nearly all actives have a fitted effect of over 15% in size
In short: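 Wild-type HepG2 cells (2,000/well) were settled 5 h at 37 C, 5% CO2, then exposed to compounds in DMSO for 17 h. Caspase-3/7 activity was read by luminescence 30 min after adding Caspase-Glo 3/7 reagent at room temperature.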

[12] = Caspase-3/7 induction in CHO-K1 cells by small molecules, qHTS assay (AID 1346980); also: nearly all actives have a fitted effect of over 15% in size
In short: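 Wild-type cells were seeded at 1,500 per well and settled 5 hr at 37 C, 5% CO2, then exposed to DMSO-dissolved compounds for 17 hr. Caspase-Glo 3/7 reagent was added, and luminescence was read after 30min at room temperature.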

[13] = Caspase-3/7 induction in HepG2 cells by small molecules, qHTS cell viability counter screen (AID 1346981); also: series mostly up to about 92 µM; nearly all actives have a fitted effect of over 30% in size
In short: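 Multiplexed with the caspase-3/7 assay: HepG2 cells, 16 hr compound treatment, CellTiter-Fluor viability detection by fluorescence.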

[14] = biological target: Nuclear receptor subfamily 1 group I member 2 (Homo sapiens) (UniProt O75469); assay: Human pregnane X receptor (PXR) small molecule agonists, qHTS assay (AID 1346982); also: nearly all actives have a fitted effect of over 35% in size
Chain of Nuclear receptor subfamily 1 group I member 2 (Homo sapiens) (O75469 whole entry, looked up): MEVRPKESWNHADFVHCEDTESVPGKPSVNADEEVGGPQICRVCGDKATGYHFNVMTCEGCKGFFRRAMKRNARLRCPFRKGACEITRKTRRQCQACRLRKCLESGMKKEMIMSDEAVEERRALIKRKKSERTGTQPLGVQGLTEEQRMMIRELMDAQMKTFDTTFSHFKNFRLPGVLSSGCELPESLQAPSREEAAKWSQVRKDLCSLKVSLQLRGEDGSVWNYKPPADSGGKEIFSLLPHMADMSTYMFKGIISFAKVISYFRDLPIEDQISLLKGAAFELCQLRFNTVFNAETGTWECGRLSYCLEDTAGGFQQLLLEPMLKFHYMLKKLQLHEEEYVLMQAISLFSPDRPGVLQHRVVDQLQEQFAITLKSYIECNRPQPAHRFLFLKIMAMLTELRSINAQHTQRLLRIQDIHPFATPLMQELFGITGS
In short: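 We seeded PXR-Luc HepG2 cells in assay medium containing 5% charcoal-stripped FBS, added compounds 5 hr later, incubated 24 hr, and read luminescence with ONE-Glo reagent.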

[15] = qHTS assay to identify small molecule agonists of the TGF-beta/Smad signaling pathway (AID 1346859; active = well fitted activation curve with a large enough effect in the signal ratio in the repeat runs, not every such curve was filed as active; the % refers to the signal ratio; also: series mostly up to about 77 µM)
In short: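 Beta-lactamase reporter activity downstream of Smad binding elements was measured in stably transfected HEK 293T cells; compounds were incubated for 5 hr, substrate for 2 hr at room temperature.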

[16] = Caspase-3/7 induction in CHO-K1 cells by small molecules, qHTS cell viability counter screen (AID 1346979); also: nearly all actives have a fitted effect of over 35% in size
In short: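 Multiplexed with Caspase-Glo 3/7 in CHO-K1 cells, this counter screen added CellTiter-Fluor after 16hr of compound exposure and recorded fluorescence 1hr later.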

[17] = biological target: Nuclear receptor subfamily 1 group I member 2 (Rattus norvegicus) (UniProt Q9R1A7); assay: Rat pregnane X receptor (rPXR) activation by small molecules, qHTS assay (AID 1346983); conditions: rPXR luciferase reporter cells, One-Glo luminescence, 24 h; max activation: active compounds read high; also: nearly all actives have a fitted effect of over 20% in size
Chain of Nuclear receptor subfamily 1 group I member 2 (Rattus norvegicus) (Q9R1A7 whole entry, looked up): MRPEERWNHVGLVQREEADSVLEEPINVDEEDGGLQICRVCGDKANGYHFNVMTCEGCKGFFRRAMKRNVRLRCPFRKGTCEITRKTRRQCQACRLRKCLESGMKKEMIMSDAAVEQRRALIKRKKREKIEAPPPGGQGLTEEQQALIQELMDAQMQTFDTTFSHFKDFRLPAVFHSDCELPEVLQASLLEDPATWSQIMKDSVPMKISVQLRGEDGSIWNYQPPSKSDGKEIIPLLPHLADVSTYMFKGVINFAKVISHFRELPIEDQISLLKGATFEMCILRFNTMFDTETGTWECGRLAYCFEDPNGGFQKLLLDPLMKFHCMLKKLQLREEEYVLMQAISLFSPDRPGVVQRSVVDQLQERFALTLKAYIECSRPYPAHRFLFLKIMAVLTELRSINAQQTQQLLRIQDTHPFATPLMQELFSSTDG
In short: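 Cell-based rPXR luciferase reporter assay, 2,000 cells per well, rested 5hr at 37 C before compound addition in DMSO, then 24 hr at 37 C. One-Glo reagent was added and luminescence read after 30 min at room temperature.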

[18] = biological target: Thyrotropin-releasing hormone receptor (Homo sapiens) (UniProt P34981); assay: qHTS assay to identify small molecule antagonists of the thyrotropin-releasing hormone receptor (TRHR) signaling pathway (AID 1346877; active = well fitted inhibition curve with a large enough effect in the repeat runs, not every such curve was filed as active; also: series mostly up to about 51 µM)
Chain of Thyrotropin-releasing hormone receptor (Homo sapiens) (P34981 whole entry, looked up): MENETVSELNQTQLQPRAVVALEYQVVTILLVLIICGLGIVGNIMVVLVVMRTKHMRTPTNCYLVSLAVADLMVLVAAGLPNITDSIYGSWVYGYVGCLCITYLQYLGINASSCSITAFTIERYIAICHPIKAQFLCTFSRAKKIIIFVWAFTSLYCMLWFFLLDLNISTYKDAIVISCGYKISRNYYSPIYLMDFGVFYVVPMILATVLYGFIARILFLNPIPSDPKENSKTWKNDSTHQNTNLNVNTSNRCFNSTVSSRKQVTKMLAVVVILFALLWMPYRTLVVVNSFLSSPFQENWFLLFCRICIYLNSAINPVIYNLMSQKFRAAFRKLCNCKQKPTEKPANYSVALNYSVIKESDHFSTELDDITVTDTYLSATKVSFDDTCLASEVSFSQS
In short: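 Screening used HEK293 cells engineered with TRHR, with a brief 5 min room-temperature compound exposure preceding addition of TRH to 1 nM. The read-out was kinetic calcium-dye fluorescence, concentration-response from 15 doses in triplicate.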

[19] = biological target: Thyrotropin-releasing hormone receptor (Homo sapiens) (UniProt P34981); assay: qHTS assay to identify small molecule agonists of the thyrotropin-releasing hormone receptor (TRHR) signaling pathway (AID 1346891; calls by dose curve;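 also: HEK293 cells expressing TRHR with calcium dye readout; series mostly up to about 58 µM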)
In short: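 Overnight-plated (18 h, 37 °C, 5% CO2) TRHR-Hek293 cells; 2 h calcium dye at 37 °C; compound in DMSO; 3-min kinetic fluorescence read.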
% is scaled to controls: 0 for no effect and ±100 for the full control effect.

CCCC(C)CC (centres undefined)
inactive: outcome [1] | outcome [2] | Potency [3] | Potency [4] | Potency [5] | Potency [6] | Potency [7] | outcome [8] | outcome [9] | Potency [10] | outcome [11] | outcome [12] | Potency [13] | Potency [14]

O=c1[nH]c(=O)c2ccccc2o1
inactive: outcome [1] | outcome [2] | Potency [3] | Potency [4] | Potency [5] | Potency [6] | Potency [7] | outcome [8] | outcome [9] | outcome [15] | Potency [10] | outcome [11] | Potency [16] | outcome [12] | Potency [13] | Potency [14] | max activation [17] -5.11%

CCCCC(C)C(=O)O (centres undefined)
inactive: outcome [1] | outcome [2] | Potency [3] | Potency [4] | Potency [5] | Potency [6] | Potency [7] | outcome [8] | outcome [9] | outcome [15] | Potency [10] | outcome [11] | Potency [16] | outcome [12] | Potency [14]

C[C@H](CCC(=O)NCC(=O)O)[C@H]1CC[C@H]2[C@@H]3[C@H](O)C[C@@H]4C[C@H](O)CC[C@]4(C)[C@H]3C[C@H](O)[C@]12C
inactive: outcome [1] | outcome [2] | Potency [3] | Potency [4] | Potency [5] | Potency [6] | Potency [7] | outcome [8] | outcome [9] | outcome [15] | outcome [18] | outcome [19] | Potency [10] | outcome [11] | outcome [12] | Potency [13] | Potency [14]

Cc1ncc([N+](=O)[O-])n1CC(O)CCl (centres undefined)
inactive: outcome [1] | outcome [2] | Potency [3] | Potency [4] | Potency [5] | Potency [6] | Potency [7] | outcome [8] | outcome [9] | outcome [18] | outcome [19] | Potency [10] | outcome [11] | Potency [16] | outcome [12]

FC(F)(F)c1ccc(Cl)cc1Cl
inactive: outcome [1] | outcome [2] | Potency [3] | Potency [4] | Potency [5] | Potency [6] | Potency [7] | outcome [8] | outcome [9] | outcome [15] | outcome [18] | outcome [19] | Potency [10] | outcome [11] | Potency [16] | outcome [12] | Potency [13] | Potency [14]

C=C(C)C(=O)OCCCCCCOC(=O)C(=C)C
inactive: outcome [1] | outcome [2] | Potency [3] | Potency [4] | Potency [5] | Potency [6] | Potency [7] | outcome [8] | outcome [9] | outcome [15] | outcome [18] | outcome [19] | Potency [10] | outcome [11] | Potency [16] | outcome [12] | Potency [13] | Potency [14]

BrC/C=C/CBr
inactive: cAMP activity change [1] -5.59% [at 18.9 µM] | activity change, negative = inhibition [2] -1.56% [at 19 µM] | activity change, negative = cytotoxicity [3] 2.04% [at 19 µM] | activation [4] 1.6% [at 19 µM] | activity change, negative = inhibition [5] -3.92% [at 18.9 µM] | activity change, negative = cytotoxicity [6] 20.7% [at 18.9 µM] | activity change, negative = cytotoxicity [7] 0% [at 19 µM] | viability change, negative = cytotoxic [8] 0.16% [at 15.8 µM] | activity change, negative = cytotoxicity [9] 11.2% [at 15.8 µM] | activation [15] 1.06% [at 15.8 µM] | activity, negative = inhibition [18] 0.461% [at 10.5 µM] | activation [19] 0.238% [at 11.8 µM] | activity change, negative = cytotoxicity [10] 5.06% [at 19 µM] | caspase activation [11] -0.853% [at 19 µM] | caspase-3/7 activation [12] 0.312% [at 19 µM] | activation [14] -6.32% [at 19 µM]

C=CCOc1cc(Cl)ccc1C(=O)NCCN(CC)CC
inactive: outcome [1] | outcome [2] | Potency [3] | Potency [4] | Potency [5] | Potency [6] | Potency [7] | outcome [8] | outcome [9] | outcome [15] | outcome [18] | outcome [19] | Potency [10] | outcome [11] | Potency [16] | outcome [12] | Potency [13] | Potency [14]

Cc1ccccc1N1CCN(CCc2nnc3n2CCCC3)CC1
inactive: outcome [1] | outcome [2] | Potency [3] | Potency [4] | Potency [5] | Potency [6] | outcome [8] | outcome [9] | outcome [15] | outcome [18] | outcome [19] | Potency [10] | outcome [11] | Potency [16] | outcome [12] | Potency [13] | Potency [14]

O=C(O)C(=O)Nc1cccc(-c2nn[nH]n2)c1
inactive: outcome [1] | outcome [2] | Potency [3] | Potency [4] | Potency [5] | Potency [6] | Potency [7] | outcome [8] | outcome [9] | outcome [15] | Potency [10] | outcome [11] | Potency [16] | outcome [12] | Potency [13] | Potency [14]

O=S(=O)(O)SSS(=O)(=O)O
inactive: outcome [1] | outcome [2] | Potency [3] | Potency [4] | Potency [5] | Potency [6] | Potency [7] | outcome [8] | outcome [9] | outcome [18] | outcome [19] | Potency [10] | outcome [11] | Potency [16] | outcome [12] | Potency [13] | Potency [14]

CC(C)COC(=O)CCCCC(=O)OCC(C)C
inactive: outcome [1] | outcome [2] | Potency [3] | Potency [4] | Potency [5] | Potency [6] | Potency [7] | outcome [8] | outcome [9] | outcome [18] | outcome [19] | Potency [10] | outcome [11] | Potency [16] | Potency [14]

CC(=O)OCCCc1ccccc1
inactive: outcome [1] | outcome [2] | Potency [3] | Potency [4] | Potency [5] | Potency [6] | Potency [7] | outcome [8] | outcome [9] | outcome [15] | Potency [10] | outcome [11] | Potency [16] | outcome [12] | Potency [13] | Potency [14]

COc1cc2c3cc1Oc1cc(ccc1O)C[C@@H]1c4c(cc(OC)c(O)c4Oc4ccc(cc4)C[C@@H]3N(C)CC2)CC[N+]1(C)C
inactive: outcome [1] | outcome [2] | Potency [3] | Potency [4] | Potency [5] | Potency [6] | Potency [7] | outcome [8] | outcome [9] | outcome [15] | Potency [10] | outcome [11] | Potency [16] | Potency [14] | max activation [17] -3.43%
